{"source": "PubChem BioAssay (NCATS)", "note": "Values joined by “and” are separate entries in the source; they are usually repeats but may differ in a detail not shown here. Equal values may be shown once. Results filed as inconclusive are left out. Active and inactive are the calls of the source. The call rests on the fitted dose curve; in most records, active means well fitted curve in the direction sought with a large enough effect; inconclusive means small, poorly fitted or top-dose-only effect, or another doubt; inactive means no such curve, though single readings can be large; an effect the other way counts as inactive or inconclusive."}
{"test_system": "not listed separately", "assay": "Primary qHTS for inhibitors of nuclear receptor binding SET domain protein 2 (NSD2) in an isogenic RCH-ACV NSD2 p.E1099K mutant (9B) (AID 1645876); further: nearly all actives have a fitted effect of over 70% in size; further: potency means the concentration at half of the fitted maximal effect; on activity change, negative = viability loss: on the % scale 0 is the no-effect control and ±100 the full control effect", "settings": "RCH-ACV NSD2 E1099K (9B) viability, CellTiter-Glo, 72 h; series mostly up to 44.9 µM; activity change, negative = viability loss: at the top concentration"}
{"smiles": "Cc1cc(C)c(/C=C2\\C(=O)Nc3ccccc32)[nH]1", "activity change, negative = viability loss": "3.71% (inactive)"}
{"smiles": "CSc1ccc(C(=O)c2[nH]c(=O)[nH]c2C)cc1", "activity change, negative = viability loss": "-3.11% (inactive)"}
{"smiles": "CCCC(C(=O)OCCN(CC)CC)(c1ccccc1)c1ccccc1", "Potency": "13.3 µM (active)"}
{"smiles": "COC(=O)[C@H]1[C@H]2C[C@@H]3c4[nH]c5cc(OC)ccc5c4CCN3C[C@H]2C[C@@H](OC(=O)c2cc(OC)c(OC)c(OC)c2)[C@@H]1OC", "activity change, negative = viability loss": "-28.2% [at 17.3 µM] (inactive)"}
{"smiles": "C[C@]12C=CC(=O)C=C1CC[C@H]1[C@@H]3C[C@@H](O)[C@](O)(C(=O)CO)[C@@]3(C)C[C@H](O)[C@@]12F", "activity change, negative = viability loss": "-21.4% (inactive)"}
{"smiles": "COc1cc2c(cc1OC)-c1cc(=Nc3c(C)cc(C)cc3C)n(C)c(=O)n1CC2", "Potency": "15 µM (active)"}
{"smiles": "Cc1nnc(SCC2=C(C(=O)O)N3C(=O)[C@@H](NC(=O)Cn4cnnn4)[C@H]3SC2)s1", "activity change, negative = viability loss": "1.21% (inactive)"}
{"smiles": "CC(C)NCC(O)c1cc(O)cc(O)c1", "note": "(configuration not stated)", "activity change, negative = viability loss": "7.11% (inactive)"}
{"smiles": "COCCOC(=O)C1=C(C)NC(C)=C(C(=O)OC(C)C)C1c1cccc([N+](=O)[O-])c1", "note": "(configuration not stated)", "outcome": "inactive"}
{"smiles": "C[n+]1cc2c3c(ccc2c2ccc4cc5c(cc4c21)OCO5)OCO3", "Potency": "0.58 µM (active)"}
{"smiles": "C[C@]12CC[C@@H]3c4ccc(O)cc4C[C@@H](CCCCCCCCCS(=O)CCCC(F)(F)C(F)(F)F)[C@H]3[C@@H]1CC[C@@H]2O", "note": "(some centres not stated)", "activity change, negative = viability loss": "-11.5% (inactive)"}
{"smiles": "CCCCCN(CCCCC)C(=O)C(CCC(=O)O)NC(=O)c1ccc(Cl)c(Cl)c1", "note": "(configuration not stated)", "activity change, negative = viability loss": "5.54% (inactive)"}
{"smiles": "CC(=O)Oc1cc(C(C)C)c(OCCN(C)C)cc1C", "activity change, negative = viability loss": "9.89% (inactive)"}
{"smiles": "CCCCOCCOCCOCc1cc2c(cc1CCC)OCO2", "Potency": "inactive"}
{"smiles": "O=C1NCN(c2ccccc2)C12CCN(CCCC(c1ccc(F)cc1)c1ccc(F)cc1)CC2", "Potency": "4.22 µM (active)"}
{"smiles": "C[C@H](CS)C(=O)N1CCC[C@H]1C(=O)O", "outcome": "inactive"}
{"smiles": "CC(C)COCC(CN(Cc1ccccc1)c1ccccc1)N1CCCC1", "note": "(configuration not stated)", "Potency": "2.99 µM (active) and 16.6 µM (active)"}
{"smiles": "CO[C@@]1(NC(=O)CSCC#N)C(=O)N2C(C(=O)O)=C(CSc3nnnn3C)CS[C@@H]21", "activity change, negative = viability loss": "1.6% (inactive)"}
{"smiles": "CN(C)CCCN1c2ccccc2Sc2ccc(C(F)(F)F)cc21", "Potency": "21.1 µM (active)"}
{"smiles": "CCN1CCc2nc(N)oc2CC1", "activity change, negative = viability loss": "4.92% (inactive)"}
{"smiles": "CCCN1C[C@H](CSC)C[C@@H]2c3cccc4[nH]cc(c34)C[C@H]21", "activity change, negative = viability loss": "-14.7% (inactive)"}
{"smiles": "CC(=O)[C@]1(O)Cc2c(O)c3c(c(O)c2[C@@H](O[C@H]2C[C@H](N)[C@H](O)[C@H](C)O2)C1)C(=O)c1ccccc1C3=O", "Potency": "0.8 nM (active) and 41.7 nM (active)"}
{"test_system": "not listed separately", "assay": "Primary qHTS for inhibitors of nuclear receptor binding SET domain protein 2 (NSD2) in an RCH-ACV wild type WT cells (2C) (AID 1645877); further: nearly all actives have a fitted effect of over 70% in size; further: potency means the concentration at half of the fitted maximal effect; on activity change, negative = cell killing: on the % scale 0 is the no-effect control and ±100 the full control effect", "settings": "RCH-ACV NSD2 WT (2C) viability, CellTiter-Glo, 72 h; series mostly up to 44.9 µM; activity change, negative = cell killing: at the top concentration"}
{"smiles": "Cc1cc(C)c(/C=C2\\C(=O)Nc3ccccc32)[nH]1", "activity change, negative = cell killing": "7.63% (inactive)"}
{"smiles": "CSc1ccc(C(=O)c2[nH]c(=O)[nH]c2C)cc1", "activity change, negative = cell killing": "5.81% (inactive)"}
{"smiles": "COC(=O)[C@H]1[C@H]2C[C@@H]3c4[nH]c5cc(OC)ccc5c4CCN3C[C@H]2C[C@@H](OC(=O)c2cc(OC)c(OC)c(OC)c2)[C@@H]1OC", "activity change, negative = cell killing": "-28% [at 17.3 µM] (inactive)"}
{"smiles": "COCCOC(=O)C1=C(C)NC(C)=C(C(=O)OC(C)C)C1c1cccc([N+](=O)[O-])c1", "note": "(configuration not stated)", "outcome": "inactive"}
{"smiles": "C[n+]1cc2c3c(ccc2c2ccc4cc5c(cc4c21)OCO5)OCO3", "Potency": "0.411 µM (active)"}
{"smiles": "C[C@]12CC[C@@H]3c4ccc(O)cc4C[C@@H](CCCCCCCCCS(=O)CCCC(F)(F)C(F)(F)F)[C@H]3[C@@H]1CC[C@@H]2O", "note": "(some centres not stated)", "activity change, negative = cell killing": "-2.59% (inactive)"}
{"smiles": "COC(=O)C1=C(C)NC(C)=C(C(=O)OCCN(C)Cc2ccccc2)C1c1cccc([N+](=O)[O-])c1", "note": "(configuration not stated)", "Potency": "23.7 µM (active)"}
{"smiles": "CCCCCN(CCCCC)C(=O)C(CCC(=O)O)NC(=O)c1ccc(Cl)c(Cl)c1", "note": "(configuration not stated)", "outcome": "inactive"}
{"smiles": "CCCCOCCOCCOCc1cc2c(cc1CCC)OCO2", "activity change, negative = cell killing": "-18.9% (inactive)"}
{"smiles": "O=C1NCN(c2ccccc2)C12CCN(CCCC(c1ccc(F)cc1)c1ccc(F)cc1)CC2", "Potency": "2.66 µM (active)"}
{"smiles": "C[C@H](CS)C(=O)N1CCC[C@H]1C(=O)O", "activity change, negative = cell killing": "5.14% (inactive)"}
{"smiles": "CC(C)COCC(CN(Cc1ccccc1)c1ccccc1)N1CCCC1", "note": "(configuration not stated)", "Potency": "4.22 µM (active) and 16.6 µM (active)"}
{"smiles": "CO[C@@]1(NC(=O)CSCC#N)C(=O)N2C(C(=O)O)=C(CSc3nnnn3C)CS[C@@H]21", "activity change, negative = cell killing": "1.53% (inactive)"}
{"smiles": "CN(C)CCCN1c2ccccc2Sc2ccc(C(F)(F)F)cc21", "Potency": "18.8 µM (active)"}
{"smiles": "NC(=Nc1ccccc1)Nc1ccccc1", "activity change, negative = cell killing": "-22.8% (inactive)"}
{"smiles": "CC(=O)[C@]1(O)Cc2c(O)c3c(c(O)c2[C@@H](O[C@H]2C[C@H](N)[C@H](O)[C@H](C)O2)C1)C(=O)c1ccccc1C3=O", "Potency": "0.9 nM (active) and 37.2 nM (active)"}
{"molecular_target": "Rap guanine nucleotide exchange factor 3 (Homo sapiens) (UniProt O95398)", "sequence (O95398 whole entry, looked up)": "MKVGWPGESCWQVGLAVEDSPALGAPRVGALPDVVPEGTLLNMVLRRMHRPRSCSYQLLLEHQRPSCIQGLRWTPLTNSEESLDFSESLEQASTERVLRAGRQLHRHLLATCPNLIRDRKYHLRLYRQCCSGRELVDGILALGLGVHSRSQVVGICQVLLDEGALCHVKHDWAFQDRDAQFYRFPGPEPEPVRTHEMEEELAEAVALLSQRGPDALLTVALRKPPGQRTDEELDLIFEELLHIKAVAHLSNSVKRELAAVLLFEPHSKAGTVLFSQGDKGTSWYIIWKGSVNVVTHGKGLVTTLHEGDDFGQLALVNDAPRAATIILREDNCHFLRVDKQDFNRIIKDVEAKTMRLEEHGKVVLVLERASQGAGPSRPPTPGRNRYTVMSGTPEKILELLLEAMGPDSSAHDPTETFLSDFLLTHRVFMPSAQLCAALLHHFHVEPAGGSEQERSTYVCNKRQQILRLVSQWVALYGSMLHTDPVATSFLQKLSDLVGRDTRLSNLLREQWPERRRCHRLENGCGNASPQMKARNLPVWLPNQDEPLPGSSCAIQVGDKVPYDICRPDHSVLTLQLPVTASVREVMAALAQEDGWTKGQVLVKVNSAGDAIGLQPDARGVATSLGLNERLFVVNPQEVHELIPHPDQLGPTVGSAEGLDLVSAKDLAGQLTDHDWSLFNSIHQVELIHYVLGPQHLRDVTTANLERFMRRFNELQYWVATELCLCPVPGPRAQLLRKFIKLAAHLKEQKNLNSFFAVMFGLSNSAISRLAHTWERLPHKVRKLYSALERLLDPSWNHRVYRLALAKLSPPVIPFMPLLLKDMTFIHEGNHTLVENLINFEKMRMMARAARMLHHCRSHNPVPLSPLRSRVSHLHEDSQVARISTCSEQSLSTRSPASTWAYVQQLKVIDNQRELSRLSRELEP", "assay": "Confirmatory qHTS for antagonist of cAMP-regulated guanine nucleotide exchange factor 3 (EPAC1) (AID 1645880);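 further: plate controls were DMSO only for no effect and full effect of the ATA control for full effect; nearly all actives have a fitted effect of over 55% in size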", "settings": "EPAC1 Rap1B-BODIPY-GDP exchange, fluorescence; series mostly up to 115 µM; activity, negative = inhibition: at the top concentration", "how_it_was_run": "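Released BODIPY-GDP fluoresces less than Rap1-bound BODIPY-GDP; the signal is followed at 480/540 nm at 5-min intervals over 30 min, after 5 min at room temperature. Reactions contain 100 nM EPAC1, 250 nM RAP1B-BODIPY-GDP and 50 uM GDP; results are normalized to ATA and DMSO.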"}
{"smiles": "CCOC(=O)C1=C(C)NC(C)=C(C(=O)OC)C1c1cccc([N+](=O)[O-])c1", "note": "(configuration not stated)", "activity, negative = inhibition": "-23.3% (inactive)"}
{"smiles": "Cc1nc2sccn2c(=O)c1CCN1CCC(=C(c2ccc(F)cc2)c2ccc(F)cc2)CC1", "activity, negative = inhibition": "-18.3% (inactive)"}
{"smiles": "CCCCOCCOCCOCc1cc2c(cc1CCC)OCO2", "activity, negative = inhibition": "-21.1% [at 203 µM] (inactive)"}
{"smiles": "CC(=O)[C@]1(O)Cc2c(O)c3c(c(O)c2[C@@H](O[C@H]2C[C@H](N)[C@H](O)[C@H](C)O2)C1)C(=O)c1ccccc1C3=O", "outcome": "inactive"}
